Test [1] can be described thus: ATG_Sox_CIS: Attagene CIS-FACTORIAL HepG2 Assay for human SRY-box transcription factor (SOX) (AID 2282960). Particulars: HepG2 Attagene cis-factorial SOX reporter, mRNA; actives raise or lower the signal. Put shortly: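 HepG2, cis reporter units, 24 h exposure. Reporter mRNA: RT-PCR → FAM labelling → HpaI → CE fluorescence. Bidirectional fit vs DMSO.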
Test [2] concerns the target Transcription factor Sp1 (Homo sapiens) (UniProt P08047). The experiment in a line: ATG_Sp1_CIS: Attagene CIS-FACTORIAL HepG2 Assay for human Specificity Protein 1 (Sp1) (AID 2282961). Particulars: HepG2 Sp1 cis-reporter transcription, actives raise or lower the signal. Put shortly: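 Liver-derived HepG2 cells, cis-element reporter library, 24 h treatment; RNA isolated, cDNA amplified with reporter-specific primers, FAM-labeled fragments sized on capillary analyzer. DMSO baseline, bidirectional curve fit.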

A short description of test [3]: ATG_SREBP_CIS: Attagene CIS-FACTORIAL HepG2 Assay for human Sterol Regulatory Element Binding (SREBP) (AID 2282962). Conditions: HepG2 Attagene cis-factorial SREBP reporter, mRNA; actives raise or lower the signal. The method, boiled down:
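Readout: fluorescent reporter-transcript peaks resolved by capillary electrophoresis after RT-PCR. Cells were human HepG2 carrying transfected cis-promoter reporter constructs, dosed for 24 h. Gain or loss of signal was fitted against DMSO controls.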

Test [4] concerns the target Signal transducer and activator of transcription 3 (Homo sapiens) (UniProt P40763). Put plainly: ATG_STAT3_CIS: Attagene CIS-FACTORIAL HepG2 Assay for human Signal Transducer and Activator of Transcription 3 (STAT3) (AID 2282963). Conditions: HepG2, Attagene cis-factorial STAT3 reporter transcription; actives raise or lower the signal. The method, boiled down: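 Readout: fluorescent reporter mRNA fragments resolved by capillary electrophoresis. Setup: HepG2 transfected with MRTUs reporting endogenous transcription-factor activity, dosed 24 h. Gain or loss of signal fitted bidirectionally against DMSO control.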

Test [5] can be described thus: ATG_TA_CIS: Attagene CIS-FACTORIAL HepG2 Assay for human TA Basal Promoter (AID 2282964). Particulars: HepG2 Attagene CIS-factorial TA basal promoter reporter; actives raise or lower the signal. Put shortly: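 Steps: transfect HepG2 with MRTUs; dose 24 h; isolate RNA, DNase-treat, reverse-transcribe; PCR and FAM-label reporter cDNA; digest with HpaI 2h at 37 C; run capillary electrophoresis. Activity fitted both directions against DMSO.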

A short description of test [6]: ATG_TCF_b_cat_CIS: Attagene CIS-FACTORIAL HepG2 Assay for human T-Cell-Factor with beta-catenin (TCF/b-cat) (AID 2282965). Conditions: HepG2 TCF/beta-catenin cis-reporter transcription, actives raise or lower the signal. The method, boiled down: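 Cells of the HepG2 line carry transiently transfected reporter units whose promoters respond to endogenous factors. Twenty-four hours post-dosing, reporter mRNA induction is measured by fluorescent RT-PCR and capillary electrophoresis, with DMSO as baseline.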

The nature of test [7]: ATG_TAL_CIS: Attagene CIS-FACTORIAL HepG2 Assay for human TAL Basal Promoter (AID 2282966).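 Also: background control endpoint measuring basal TAL promoter reporter mRNA not a specific factor.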 Particulars: HepG2 Attagene cis-factorial TAL promoter reporter; actives raise or lower the signal. The method, boiled down:
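Transiently transfected HepG2 (cis-regulated reporter units), 24 h treatment, mRNA read by fluorescent CE after RT-PCR; bidirectional fit, DMSO baseline.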

Test [8] in a line: ATG_TGFb_CIS: Attagene CIS-FACTORIAL HepG2 Assay for human Transforming Growth Factor (TGF) (AID 2282967). Particulars: HepG2 Attagene CIS TGFb reporter, mRNA transcription; actives raise or lower the signal. Put shortly: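 Cells were dosed for 24 hours, after which total RNA was reverse-transcribed and reporter sequences amplified, labeled and sized by capillary electrophoresis. Activity was fitted in both directions against DMSO.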

Test [9] in a line: ATG_VDRE_CIS: Attagene CIS-FACTORIAL HepG2 Assay for human Vitamin D Receptor Element (VDRE) (AID 2282968). Particulars: HepG2 VDRE cis-reporter transcription, actives raise or lower the signal. Put shortly: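 Transient MRTU transfection of HepG2, 24 h compound exposure. Readout: reporter transcripts via RT-PCR and capillary electrophoresis, fluorescence. Bidirectional fit vs DMSO.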

Test [10] deals with X-box-binding protein 1 (Homo sapiens) (UniProt P17861). The experiment in a line: ATG_Xbp1_CIS: Attagene CIS-FACTORIAL HepG2 Assay for human X-box Binding Protein 1 (XBP1) (AID 2282972). Particulars: HepG2 XBP1 cis-element reporter, Attagene multiplex; actives raise or lower the signal. The method, boiled down:
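Read-out: fluorescent reporter mRNA fragments resolved by capillary electrophoresis after RT-PCR. Human HepG2 liver cells carried transfected cis-promoter reporter units and were exposed to chemicals for 24 hours. Gain or loss of signal fitted relative to DMSO baseline.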

The target in test [11] is Androgen receptor (Homo sapiens) (UniProt P10275). The experiment in a line: ATG_AR_TRANS: Attagene TRANS-FACTORIAL HepG2 Assay for human Androgen Receptor (AR) (AID 2282973; active = hit-call score of the fitted dose curve at least 0.9, where 1 is the maximum). Particulars: HepG2 Attagene TRANS-FACTORIAL AR reporter transcription. The method, boiled down: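 HepG2 cells transiently transfected with multiplexed GAL4-UAS reporter units and chimeric NR-Gal4 fusion; 24 h compound exposure. Reporter mRNA measured by RT-PCR, 6-FAM labelling, HpaI digestion and capillary electrophoresis; gain-of-signal fitted relative to DMSO baseline.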
Androgen receptor (Homo sapiens), sequence (P10275 whole entry, looked up, the tested form may be a part): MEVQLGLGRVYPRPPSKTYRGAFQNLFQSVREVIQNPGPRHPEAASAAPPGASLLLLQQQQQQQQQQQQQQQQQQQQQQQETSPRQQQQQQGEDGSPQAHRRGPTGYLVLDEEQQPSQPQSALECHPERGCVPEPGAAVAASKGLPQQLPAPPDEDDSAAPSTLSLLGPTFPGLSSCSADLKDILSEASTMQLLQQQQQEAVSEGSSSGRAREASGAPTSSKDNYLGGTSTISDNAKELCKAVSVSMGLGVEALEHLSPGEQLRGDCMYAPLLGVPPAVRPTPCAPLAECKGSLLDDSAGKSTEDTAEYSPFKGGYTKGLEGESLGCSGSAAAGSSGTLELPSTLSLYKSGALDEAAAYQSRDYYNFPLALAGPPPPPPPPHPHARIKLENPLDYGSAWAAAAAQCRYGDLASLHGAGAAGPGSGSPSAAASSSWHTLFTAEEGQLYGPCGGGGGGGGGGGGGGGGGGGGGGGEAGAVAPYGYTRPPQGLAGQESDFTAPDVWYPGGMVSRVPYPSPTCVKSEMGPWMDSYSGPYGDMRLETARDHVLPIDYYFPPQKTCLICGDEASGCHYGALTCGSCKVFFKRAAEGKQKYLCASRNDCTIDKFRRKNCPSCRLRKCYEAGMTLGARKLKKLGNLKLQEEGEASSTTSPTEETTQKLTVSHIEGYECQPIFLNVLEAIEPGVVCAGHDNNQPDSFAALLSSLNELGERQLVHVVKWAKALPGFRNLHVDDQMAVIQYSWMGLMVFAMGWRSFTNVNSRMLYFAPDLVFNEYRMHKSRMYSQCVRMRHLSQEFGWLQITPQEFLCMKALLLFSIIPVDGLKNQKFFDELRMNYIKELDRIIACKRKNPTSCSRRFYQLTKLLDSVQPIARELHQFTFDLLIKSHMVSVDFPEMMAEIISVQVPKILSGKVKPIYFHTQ

The nature of test [12]: ATG_M_19_TRANS: Attagene TRANS-FACTORIAL HepG2 Assay for M19 Transcription Factor (Internal Marker) (AID 2282974; active = hit-call score of the fitted dose curve at least 0.9, where 1 is the maximum). Conditions: HepG2 Attagene TRANS-FACTORIAL M19 internal marker reporter. The method, boiled down: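 Transfected HepG2 (GAL4-UAS MRTUs), 24 h compound, TriZol RNA, DNase-treated RT, reporter PCR, FAM label, HpaI digest, CE fluorescence; gain vs DMSO.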
Test [13] is described as follows: ATG_GAL4_TRANS: Attagene TRANS-FACTORIAL HepG2 Assay for GAL4 (Internal Marker) (AID 2282976; active = hit-call score of the fitted dose curve at least 0.9, where 1 is the maximum). Particulars: HepG2 Attagene TRANS GAL4 internal marker reporter. The method, boiled down:
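HepG2 cells transiently transfected with multiplexed GAL4-UAS reporter constructs were dosed for 24 h. Reporter mRNA was measured by RT-PCR, 6-FAM primer extension, HpaI digestion and capillary electrophoresis, and gain of signal was fitted relative to DMSO.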

The target in test [14] is Glucocorticoid receptor (Homo sapiens) (UniProt P04150). Put plainly: ATG_GR_TRANS: Attagene TRANS-FACTORIAL HepG2 Assay for human Glucocorticoid Receptor (GR) (AID 2282978; active = hit-call score of the fitted dose curve at least 0.9, where 1 is the maximum;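 also: activators score as hits since higher reporter transcript over DMSO is fitted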). Particulars: HepG2 Attagene TRANS GR reporter, mRNA transcription. Put shortly: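 After 24 h incubation with test chemical, transfected HepG2 cells were lysed for RNA; reporter cDNA was amplified, FAM-labelled, HpaI-digested and sized on a capillary analyser. Signal gain relative to DMSO was scored.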

Test [15] addresses Bile acid receptor (Homo sapiens) (UniProt Q96RI1). Put plainly: ATG_FXR_TRANS: Attagene TRANS-FACTORIAL HepG2 Assay for Farnesoid X Receptor (FXR) (AID 2282979; active = hit-call score of the fitted dose curve at least 0.9, where 1 is the maximum;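 also: hits raise reporter mRNA above DMSO so AC50 marks FXR activation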). Particulars: HepG2 Attagene TRANS FXR-GAL4 reporter transcription. The method, boiled down:
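HepG2 cells transiently transfected with reporter constructs in which a chimeric FXR-GAL4 protein drives a GAL4-UAS reporter; 24 h compound exposure. Reporter mRNA measured by RT-PCR, FAM labelling, HpaI digestion and capillary electrophoresis; gain-of-signal versus DMSO.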

The target of test [16] is Nuclear receptor subfamily 1 group I member 3 (Homo sapiens) (UniProt Q14994). The experiment in a line: ATG_CAR_TRANS: Attagene TRANS-FACTORIAL HepG2 Assay for human Constitutive Androstane Receptor (CAR) (AID 2282969; active = hit-call score of the fitted dose curve at least 0.9, where 1 is the maximum;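 also: activators raise reporter mRNA above DMSO so AC50 marks induction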). Conditions: HepG2 Attagene TRANS-FACTORIAL CAR reporter. The method, boiled down: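 Transiently transfected HepG2, multiplex TRANS reporters (CAR-Gal4 chimera driving GAL4-UAS reporter). 24 h dosing. Readout: reporter transcript by RT-PCR + capillary electrophoresis, fluorescence intensity; positive direction vs DMSO.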
Nuclear receptor subfamily 1 group I member 3 (Homo sapiens), sequence (Q14994 whole entry, looked up, the tested form may be a part): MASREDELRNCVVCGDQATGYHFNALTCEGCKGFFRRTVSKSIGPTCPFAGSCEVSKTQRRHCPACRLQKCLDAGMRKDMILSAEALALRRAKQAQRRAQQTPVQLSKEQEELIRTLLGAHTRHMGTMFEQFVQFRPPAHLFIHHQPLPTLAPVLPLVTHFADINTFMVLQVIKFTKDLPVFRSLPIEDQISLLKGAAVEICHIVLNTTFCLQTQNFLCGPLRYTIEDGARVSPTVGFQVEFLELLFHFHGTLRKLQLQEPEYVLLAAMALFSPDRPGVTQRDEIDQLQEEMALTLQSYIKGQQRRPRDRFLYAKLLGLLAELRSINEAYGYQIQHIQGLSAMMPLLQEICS

Test [17] addresses Oxysterols receptor LXR-beta (Homo sapiens) (UniProt P55055). The experiment in a line: ATG_LXRb_TRANS: Attagene TRANS-FACTORIAL HepG2 Assay for human Liver X Receptor beta (LXRb) (AID 2282981; active = hit-call score of the fitted dose curve at least 0.9, where 1 is the maximum). Conditions: HepG2 Attagene TRANS GAL4-LXRb reporter, mRNA. The method, boiled down: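 Readout: fluorescent reporter mRNA fragments resolved by capillary electrophoresis after RT-PCR. System: transiently transfected human HepG2, exogenous LXRb-Gal4 chimera driving GAL4-UAS reporter, 24 h dosing. Activity fitted upward against DMSO baseline.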

Test [18] concerns the target Steroid hormone receptor ERR1 (Homo sapiens) (UniProt P11474). The experiment in a line: ATG_ERRa_TRANS: Attagene TRANS-FACTORIAL HepG2 Assay for human Estrogen-Related Receptor alpha (ERRa) (AID 2282971; active = hit-call score of the fitted dose curve at least 0.9, where 1 is the maximum). Conditions: HepG2 Attagene TRANS reporter, ERRa transactivation. Put shortly:
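HepG2 cells transiently transfected with multiplexed GAL4-UAS reporter units reading chimeric ERRa-Gal4 activity; 24 h compound exposure. Reporter mRNA measured by RT-PCR, 6-FAM labelling, HpaI digest and capillary electrophoresis; gain of signal fitted versus DMSO baseline.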

The values below come from PubChem BioAssay (EPA / NIEHS).

Records with an inconclusive call do not appear. Calls of active or inactive are those of the source. The calls were made as follows, unless noted: active = hit-call score of the fitted dose curve at least 0.9, where 1 is the maximum; inactive = score below 0.9.

X-box-binding protein 1 (Homo sapiens), sequence (P17861 whole entry, looked up, the tested form may be a part): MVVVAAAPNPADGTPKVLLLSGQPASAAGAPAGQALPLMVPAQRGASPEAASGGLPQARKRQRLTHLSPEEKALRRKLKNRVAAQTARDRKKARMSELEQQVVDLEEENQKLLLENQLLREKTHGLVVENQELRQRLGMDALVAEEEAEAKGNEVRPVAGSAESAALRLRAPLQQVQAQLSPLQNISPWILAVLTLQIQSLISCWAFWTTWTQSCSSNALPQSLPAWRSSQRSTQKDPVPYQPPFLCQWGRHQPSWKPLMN
Signal transducer and activator of transcription 3 (Homo sapiens), sequence (P40763 whole entry, looked up, the tested form may be a part): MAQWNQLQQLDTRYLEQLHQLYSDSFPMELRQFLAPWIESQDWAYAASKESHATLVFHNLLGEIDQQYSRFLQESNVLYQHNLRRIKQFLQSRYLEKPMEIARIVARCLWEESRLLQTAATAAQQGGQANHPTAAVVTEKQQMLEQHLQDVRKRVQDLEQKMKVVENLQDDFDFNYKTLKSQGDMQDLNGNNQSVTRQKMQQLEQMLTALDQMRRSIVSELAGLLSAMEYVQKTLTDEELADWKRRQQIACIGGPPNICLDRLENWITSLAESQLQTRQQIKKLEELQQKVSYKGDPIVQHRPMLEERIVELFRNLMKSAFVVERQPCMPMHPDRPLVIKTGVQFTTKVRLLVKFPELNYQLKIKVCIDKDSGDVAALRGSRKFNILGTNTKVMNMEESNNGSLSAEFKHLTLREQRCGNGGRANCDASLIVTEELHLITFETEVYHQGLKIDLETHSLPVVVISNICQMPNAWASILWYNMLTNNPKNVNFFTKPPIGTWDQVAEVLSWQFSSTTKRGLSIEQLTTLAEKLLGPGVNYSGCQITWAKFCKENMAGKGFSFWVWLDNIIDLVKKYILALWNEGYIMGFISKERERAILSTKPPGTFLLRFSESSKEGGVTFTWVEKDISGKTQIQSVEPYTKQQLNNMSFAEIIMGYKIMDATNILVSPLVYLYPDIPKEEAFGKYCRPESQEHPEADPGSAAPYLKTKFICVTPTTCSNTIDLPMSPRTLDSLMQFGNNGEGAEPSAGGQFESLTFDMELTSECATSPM
Oxysterols receptor LXR-beta (Homo sapiens), sequence (P55055 whole entry, looked up, the tested form may be a part): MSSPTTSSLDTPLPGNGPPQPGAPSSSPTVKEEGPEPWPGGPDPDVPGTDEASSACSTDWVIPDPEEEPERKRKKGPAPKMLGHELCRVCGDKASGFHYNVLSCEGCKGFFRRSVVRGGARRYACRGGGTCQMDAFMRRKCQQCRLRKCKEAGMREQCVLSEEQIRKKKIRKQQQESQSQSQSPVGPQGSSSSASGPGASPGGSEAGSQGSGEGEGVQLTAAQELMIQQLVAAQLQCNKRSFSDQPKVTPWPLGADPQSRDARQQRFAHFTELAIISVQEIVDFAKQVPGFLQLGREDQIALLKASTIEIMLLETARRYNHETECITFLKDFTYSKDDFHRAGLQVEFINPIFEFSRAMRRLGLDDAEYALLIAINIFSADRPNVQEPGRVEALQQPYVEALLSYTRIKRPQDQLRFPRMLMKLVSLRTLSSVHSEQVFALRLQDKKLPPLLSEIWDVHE
Transcription factor Sp1 (Homo sapiens), sequence (P08047 whole entry, looked up, the tested form may be a part): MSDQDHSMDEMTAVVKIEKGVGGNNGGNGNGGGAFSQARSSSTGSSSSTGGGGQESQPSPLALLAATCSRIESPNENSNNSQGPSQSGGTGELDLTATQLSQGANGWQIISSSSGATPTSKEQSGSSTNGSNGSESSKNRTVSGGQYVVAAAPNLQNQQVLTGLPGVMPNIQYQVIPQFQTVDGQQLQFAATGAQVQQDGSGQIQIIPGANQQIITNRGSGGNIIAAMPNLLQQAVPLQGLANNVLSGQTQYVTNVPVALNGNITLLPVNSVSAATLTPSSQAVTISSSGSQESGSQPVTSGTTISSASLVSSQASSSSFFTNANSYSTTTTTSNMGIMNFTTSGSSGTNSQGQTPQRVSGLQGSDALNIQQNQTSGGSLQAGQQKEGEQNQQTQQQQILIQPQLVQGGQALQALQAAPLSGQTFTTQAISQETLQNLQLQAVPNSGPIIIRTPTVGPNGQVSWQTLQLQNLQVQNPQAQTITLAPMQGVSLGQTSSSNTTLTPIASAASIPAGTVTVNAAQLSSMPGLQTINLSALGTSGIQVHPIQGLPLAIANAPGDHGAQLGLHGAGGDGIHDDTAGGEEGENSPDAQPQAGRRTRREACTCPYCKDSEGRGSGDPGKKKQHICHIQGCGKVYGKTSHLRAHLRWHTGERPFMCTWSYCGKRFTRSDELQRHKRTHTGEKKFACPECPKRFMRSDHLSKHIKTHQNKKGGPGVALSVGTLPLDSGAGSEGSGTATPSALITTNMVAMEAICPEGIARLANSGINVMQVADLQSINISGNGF
Bile acid receptor (Homo sapiens), sequence (Q96RI1 whole entry, looked up, the tested form may be a part): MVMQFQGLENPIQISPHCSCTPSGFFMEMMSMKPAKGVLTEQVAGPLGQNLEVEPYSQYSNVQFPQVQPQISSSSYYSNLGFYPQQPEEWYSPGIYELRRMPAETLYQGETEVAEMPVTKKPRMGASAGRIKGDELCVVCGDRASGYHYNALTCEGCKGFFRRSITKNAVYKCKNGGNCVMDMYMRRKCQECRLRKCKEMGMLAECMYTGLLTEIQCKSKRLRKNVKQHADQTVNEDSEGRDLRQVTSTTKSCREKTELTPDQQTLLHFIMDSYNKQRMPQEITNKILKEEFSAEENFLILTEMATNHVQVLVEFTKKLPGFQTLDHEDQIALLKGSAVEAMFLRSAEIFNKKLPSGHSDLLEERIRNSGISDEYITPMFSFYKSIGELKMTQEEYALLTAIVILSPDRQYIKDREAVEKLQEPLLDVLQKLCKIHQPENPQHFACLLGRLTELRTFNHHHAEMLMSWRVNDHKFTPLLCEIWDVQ
Steroid hormone receptor ERR1 (Homo sapiens), sequence (P11474 whole entry, looked up, the tested form may be a part): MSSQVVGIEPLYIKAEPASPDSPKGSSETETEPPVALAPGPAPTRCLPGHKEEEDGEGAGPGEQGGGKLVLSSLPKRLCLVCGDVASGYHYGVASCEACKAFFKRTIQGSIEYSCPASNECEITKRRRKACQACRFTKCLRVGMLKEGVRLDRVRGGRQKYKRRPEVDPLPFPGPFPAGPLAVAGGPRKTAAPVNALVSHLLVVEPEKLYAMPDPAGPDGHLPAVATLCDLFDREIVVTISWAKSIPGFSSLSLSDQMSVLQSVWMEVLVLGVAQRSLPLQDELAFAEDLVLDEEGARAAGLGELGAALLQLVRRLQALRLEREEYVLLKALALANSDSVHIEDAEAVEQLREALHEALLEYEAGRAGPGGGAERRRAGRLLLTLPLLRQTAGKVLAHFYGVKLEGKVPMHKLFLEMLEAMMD

On to `Oc1c(I)cc(I)cc1I`, for which the concentration at half-maximal activity (AC50) was 160 µM (active) in test [1]; 55.8 µM (active) in test [5]; 25.9 µM (active) in test [6]; 76.1 µM (active) in [7]; 19 µM (active) in test [9]; 33.6 µM (active) in [10]. The AC50 in [15] is 100 µM (active). Moreover, the result in test [2], in [3], in test [4], in [8], in test [11] and in [12] was inactive. Further, the outcome in [13] and in test [14] was inactive.

For the molecule `Cc1ccc2ccccc2c1C`, the result in test [1], in test [2], in [3], in test [4], in [5] and in [6] was inactive. Besides, the molecule was called inactive in test [7], in [8], in [16], in test [10], in [11] and in [12]. For the same molecule, the outcome in test [17] was inactive.

For the molecule `Cl/C=C\C[N+]12CN3CN(CN(C3)C1)C2`, the outcome in [1], in test [2], in test [3], in test [4], in test [5] and in test [7] was inactive. For the same molecule, the outcome in test [8], in [9], in test [18], in [10], in test [11] and in test [12] was inactive. Also, the result in [17] was inactive. For the same molecule, the concentration at half-maximal activity (AC50) in [6] is 26 µM (active).

For `NC(=S)Nc1ccccc1`, the outcome in test [1], in test [2], in test [3], in test [4], in test [5] and in test [6] was inactive. Besides, the outcome in test [7], in test [8], in test [9], in test [10], in [12] and in [13] was inactive. In [17], the outcome was inactive.
